# MCF10A rerep – induces DNA re-replication in MCF 10a normal breast cells; 350,000 compounds, 2.9% hits; Potency, µM (highest dose often 46.1 µM), inactives show at the highest dose activity, positive = re-replication, usual class: activators; MCF 10A DNA re-replication, Hoechst nuclear intensity, 48 h; AID 624296; also: potency is read from the fitted curve at half-maximal effect; % of control where 0% means no effect; nearly all actives have a fitted effect of over 50% in size
# uPA generation – inhibitors of cell surface uPA generation; Potency, µM (highest dose often 38.3 µM), without a hit: at the highest dose activity change, negative = inhibition, most hits filed as inhibitors; cell surface uPA generation assay, qHTS; AID 540303; 330,000 compounds, 0.31% hits; active = well fitted inhibition curve with a large enough effect; inconclusive = small, poorly fitted or top-dose-only effect; inactive = no such curve, though single readings can be large or run the other way; tested in mouse RAW 264.7 cells; also: potency is read from the fitted curve at half-maximal effect; % is scaled to controls: 0 for no effect and ±100 for the full control effect; nearly all actives have a fitted effect of over 55% in size
# Giardia killer – Giardia lamblia killing. AID 540267. Giardia lamblia trophozoite viability. 340,000 compounds, 0.15% hits. activity change, % at 7.66 µM, hits read low; in the data active = activity change below about -80%; inconclusive = between about -30% and that limit;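 also: parasites exposed to compound for two days anaerobically before the ATP read; % is scaled to controls: 0 for no effect and ±100 for the full control effect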
#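 Each well holds 100 Giardia trophozoites and compound. After two days (48 hrs) at 37 deg C in anaerobic conditions, ATP is quantified by luminescence.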
# SW480 rereplic – induces DNA re-replication in SW480 colon adenocarcinoma cells. SW480 DNA re-replication, Hoechst DNA content imaging, 48 h. Potency, µM (series often up to 46.1 µM), for inactives: at the highest dose re-replication activation, most hits filed as activators. 340,000 compounds, 1.8% hits. AID 624297; also: potency is read from the fitted curve at half-maximal effect; % of control where 0% means no effect; nearly all actives have a fitted effect of over 55% in size
#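 Quantitative HTS format with DMSO vehicle controls; 48 hr drug incubation at 37 C, then 40 min Hoechst staining and scanning imager measurement at 405 nm excitation.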
# * = called active by the depositor; ? = inconclusive; . = no result given; [ ] = dose if it differs, or a comment. Most compounds without a hit are left out; they make up all but 4.3% or so of the library. Unless noted, calls follow the shape of the dose curve; as a rule, active = well fitted activation curve with a large enough effect; inconclusive = small, poorly fitted or top-dose-only effect; inactive = no such curve, though single readings can be large or run the other way.
SMILES,MCF10A rerep,uPA generation,Giardia killer,SW480 rereplic
CCOC(=O)C1=C(C)C/C(=N\NC(=O)c2ccccc2O)CC1,24%,1%,-6,18µM*
O=C(NCC1CCCO1)c1nn2c(C(F)(F)F)cc(-c3ccco3)nc2c1Cl (configuration not stated),16%,2%,10,19%
O=C(CCCCCn1c(=S)[nH]c2ccc(N3CCOCC3)cc2c1=O)NCc1ccccc1Cl,18µM*,0%,-1,?
COC(=O)c1ccc2c(=O)n(CCCCCC(=O)N3CCN(c4ccccc4)CC3)c(=O)[nH]c2c1,15µM*,-3%,0,-3%
O=C(O)C1C2C=CC(C2)C1C(=O)NCCC1=CCCCC1 (configuration not stated),?,8%,28,-3%
O=C(CCC(F)(F)F)N1CCCC(CO)(CCc2ccccc2)C1 (configuration not stated),0.65µM*,-10%,-6,?
CC(=O)c1cc(C#N)c(Oc2cccc(C(F)(F)F)c2)nc1C,-2%,17%,13,-3%
COc1ccc(OC)c(-c2cnc(OC(C)(C)C)nc2OC(C)(C)C)c1,?,2.2µM*,-14,?
CCCCc1ccc(NC(=O)C(=O)NCCN2CCN(Cc3ccc([N+](=O)[O-])cc3)CC2)cc1,3.3µM*,3%,31,10%
CCn1c(=N)c(C(=O)NC)cc2c(=O)n3cccc(C)c3nc21,?,-6%,-7,13µM*
N#C/C(=C/c1ccc(N2CCCCCC2)o1)c1ccc(F)cc1,3.3µM*,-15%,-1,12µM*
O=C(COC(=O)c1cccc(Br)c1)NC(=O)NC1CCCC1,0.46µM*,-9%,11,-43%
CC1CCc2nc(-c3cc4c(ccc5ccccc54)oc3=O)sc2C1 (configuration not stated),.,.,-5,.
COc1cc(Cl)c(CN2CCC(CCC(=O)NC3CC3)CC2)cc1OC,0.58µM*,5%,-6,-46%
CC(C)N(Cc1ccccc1)C(=O)COC(=O)c1c(F)cccc1F,13%,-1%,-19,1%
C(=N\Nc1nncc2ccccc12)/c1ccccn1,?,-11%,-1,2.6µM*
CCOC(=O)c1c(-c2ccc(OC)cc2)oc2cc(Br)c(O)cc12,15µM*,-2%,23,0%
COc1ccc(-c2sc3ccccc3c2/C=C/c2ccc(OC)c(OC)c2)cc1,?,?,-2,26%
CCc1noc(C)c1C(=O)NNC(=O)c1ccccc1Cl,-8%,-6%,-7,15%
CC1(c2ccccc2)CC(C)(C)N2C(=O)/C(=C3\SC(=S)NC3=O)c3cccc1c32 (configuration not stated),3.3µM*,4%,7,-5%
Cn1c(=O)c(C(=O)COC(=O)c2cc(-c3ccco3)nc3ccccc23)c(N)n(Cc2ccccc2)c1=O,23µM*,.,.,?
COc1c(N2C[C@@H]3CCCN[C@H]3C2)c(F)cc2c(=O)c(C(=O)O)cn(C3CC3)c12,17%,.,.,0%
CC(OC(=O)CSCC(=O)Nc1ccc(Cl)cc1)C(=O)N(C)Cc1ccccc1 (configuration not stated),?,2%,1,-1%
C=Cc1cc2c(cc1O)CCC1C2CCC2(C)C(O)CCC12 (configuration not stated),10µM*,-7%,-17,?
COCCCNC(=O)C[C@H]1C[C@H](C(=O)N2CCOCC2)[C@@]2(C)c3[nH]c4cc(CCC(=O)N(C)C)ccc4c3CCN2C1=O,2%,8%,-12,-15%
SMILES,MCF10A rerep,uPA generation,Giardia killer,SW480 rereplic
O=C(Nc1cccc([N+](=O)[O-])c1)NN1CCCCCC1,?,0%,-7,-5%
Nc1ncnc2c1ncn2[C@@H]1O[C@H](CNC(=O)[C@@H]2CCN2)[C@@H](O)[C@H]1O,?,0%,-9,-3%
CCOC(=O)N1CCN(c2cc3[nH]c(=S)[nH]c3cc2F)CC1,-1%,.,6,2%
CCOC(=O)c1cc2ccc(OC(=O)c3ccco3)cc2oc1=O,3.3µM*,.,-22,30%
COc1ccccc1N1C(=O)CC(Nc2ccc(N3CCOCC3)cc2)C1=O (configuration not stated),1%,-1%,27,-7%
Cc1cc(NC(=O)c2cncc(Br)c2)ccc1NC(=O)c1cc2ccccc2o1,2.9µM*,6%,-18,?
COc1ccccc1CNC(=O)c1ccccc1OC,9.2µM*,0%,12,-12%
CC1(C)SC2C(N3C(=O)C(c4ccccc4)NC3(C)C)C(=O)N2C1C(=O)O (configuration not stated),-2%,.,.,-14%
COc1cc(/C=C/c2nc3ccccc3c(=O)[nH]2)ccc1OC(F)F,-1%,?,-28,0%
CC1CN(CCS(=O)(=O)c2cc(Cl)ccc2Cl)CC(C)O1 (configuration not stated),2.9µM*,-3%,7,?
Cc1ccc(C(=O)/C=C/c2ccc(-c3ccc(C)cc3)o2)cc1,21µM*,-1%,0,69%
CCCCn1c(N)c(N(Cc2ccccc2OC)C(=O)c2ccc(N3CCCC3=O)cc2)c(=O)[nH]c1=O,-1%,4%,1,-7%
COC(=O)Nc1nc2ccc(C(=O)c3ccccc3)cc2[nH]1,?,.,.,0.29µM*
COc1ccc(N2CCN(C(c3ccc(C)cc3)c3nnnn3C(C)(C)C)CC2)cc1 (configuration not stated),.,.,-12,.
O=C1c2cnc3nc(SCc4ccc(Cl)cc4)nn3c2CC2c3ccccc3CCN12 (configuration not stated),3.3µM*,0%,-10,?
Cc1nc2ccccc2n1CCc1ccccc1,15%,-14%,4,-3%
CCOC(=O)c1ccc(Oc2cc(C)nc(SC)n2)cc1,1.8µM*,-16%,11,6.5µM*
Clc1cccc(Nc2nc(-c3ccncc3)cs2)c1,?,-4%,14,15µM*
COc1ccc(N=CC2CCCCC2=O)c([N+](=O)[O-])c1 (configuration not stated),-4%,-5%,-19,-15%
COc1ccc(N(Cc2ccccc2)S(=O)(=O)c2cccc(C(=O)NCC3CCCO3)c2)cc1 (configuration not stated),-1%,2%,-22,-77%
CCC(=O)Nc1cc(Cl)ccc1C(=O)O,12%,4%,1,1%
CCN1C(=O)CC(c2ccccc2)N(C2CCCC2)c2nc(Nc3ccc(C(=O)NC4CCN(C)CC4)cc3OC)ncc21 (configuration not stated),?,?,1,12%
O=C1CN(C(=O)Cn2ncc(Cl)c(Cl)c2=O)c2ccccc2N1,1.8µM*,6%,3,14%
O=[N+]([O-])c1ccc(/C=N\NS(=O)(=O)c2ccc(F)cc2)o1,?,8.9µM*,?,?
CN(C)C(=O)CCc1ccc2c3c([nH]c2c1)[C@]1(CCC2CCCC2)[C@@H](C(=O)N2CCOCC2)C[C@H](CC(=O)NCCc2ccccn2)C(=O)N1CC3,2%,0%,0,-6%[9.22 µM]
O=C(/C=C\c1ccc(-c2ccccc2)o1)c1ccccc1,23µM*,-9%,-22,18%
CN(C)CCNC(=O)C1CCN(S(=O)(=O)c2ccc3ccccc3c2)CC1,9%,-1%,9,-4%
c1ccc2nc3c(cc2c1)CCCCC3,?,1%,2,18µM*
COc1ccc2cc3cc(C(=O)Nc4ccccc4N4CCN(C)CC4)oc3nc2c1,?,-7%,-87*,?
